Reference: PubChem BioAssay AID493030 (The Scripps Research Institute Molecular Screening Center, 2011)
The whole screen tested about 2,300 compounds, of which about 1,500 (65%) were called active.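 Rule for the calls: active = mean inhibition over three repeats above a set limit taken from the earlier primary screen (cut at about 30% in these data); inactive = the rest.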 So high a share suggests a set chosen from earlier hits. Many of the other results were omitted from the sample, so actives are more common in it than they were.

What follows are compounds tested against Platelet-activating factor acetylhydrolase 2, cytoplasmic (Homo sapiens) (UniProt Q99487) (assay: PAFAH2 enzyme inhibitors, confirmation, biochemical, fluorescence polarization, human (AID 493030;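 note: inhibitor blocks binding of rhodamine activity probe so polarization falls; 0% = enzyme with DMSO and 100% = wells lacking PAFAH2 protein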)). Details: recombinant PAFAH2, FP-rhodamine activity probe, at 3.39 µM, stronger effect = higher value.

| SMILES | inhibition |
| --- | --- |
| Cc1cccc(N2C(=O)NC(=O)/C(=C\c3cnn(-c4ccccc4)c3)C2=O)c1 | 35.3% (active) |
| COc1cccc(N2C(=O)NC(=O)/C(=C\c3cn(C)c4ccccc34)C2=O)c1 | 36.5% (active) |
| O=C(COC(=O)c1ccccc1)Nc1ccc(Cl)cc1C(=O)c1ccccc1 | 39.7% (active) |
